Results as given in the supplement of paper PMC12636033.
± gives the standard deviation of the averaged measurements. The full ranking holds about 33,000 sequences; the median of “E-score (rank enrichment, -0.5 to 0.5)” is about -0.0068, and the highest 2% start at about 0.24. The list comes from a sample in which the highest values are over-represented; it also holds similar and randomly drawn sequences.

tested on: muMax20 (Max(13-93) K31hArg/K57hArg, M65Nle); assay: PBM 8-mer E-score (E-score (rank enrichment, -0.5 to 0.5)); higher = stronger preferential binding
Description: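 Protein binding microarray (universal PBM chip covering all 10-mers in fixed probe flanks) with chemically synthesized human Max(13-93) bHLH-LZ analogs (not full-length Max) bearing noncanonical residues (hArg, Tha, Aib, Nle at 65) and aromatic Cys staples. Read-out per 8-mer (and its reverse complement): E-score (rank-based enrichment, -0.5 to 0.5) and Z-score of median probe intensity.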

Row | Sequence | PBM 8-mer E-score
1 | ACCTATAT | 0.265 ± 0.0044
2 | AATATTTG | 0.167 ± 0.11
3 | ATGCAATG | -0.00261 ± 0.02
4 | ATATTGAT | 0.25 ± 0.047
5 | GAATATTC | 0.195 ± 0.08
6 | ATGTAGAA | 0.264 ± 0.0091
7 | ACCATGCA | 0.28 ± 0.096
8 | CATAGGTC | -0.0151 ± 0.052
9 | TAAAACTA | 0.239 ± 0.11
10 | ATCCCGCG | -0.0553 ± 0.1
11 | ACATATCA | 0.262 ± 0.041
12 | GGTGAAAA | -0.0373 ± 0.0061
13 | ATATCTTA | 0.0954 ± 0.0085
14 | CATGGTCG | 0.0286 ± 0.039
15 | GTTAACAA | 0.17 ± 0.0025
16 | AAAAAGCG | 0.0746 ± 0.018
17 | ATTTCAAG | 0.104 ± 0.023
18 | ACTCCAGA | -0.0288 ± 0.033
19 | ATAATAGA | 0.0729 ± 0.052
20 | ACCAACAT | 0.0339 ± 0.18
21 | CACATGGA | 0.238 ± 0.15
22 | AACACGCG | 0.202 ± 0.042
23 | CATACTTC | 0.181 ± 0.048
24 | AGCTTAAC | -0.126 ± 0.1
25 | ACGTATTG | 0.0861 ± 0.067

Row | Sequence | PBM 8-mer E-score
26 | TGAATTAA | 0.254 ± 0.043
27 | CATTGACC | 0.105 ± 0.047
28 | ATACTGAA | 0.0687 ± 0.079
29 | TTATAAAA | 0.235 ± 0.043
30 | GAAGAAAC | 0.241 ± 0.024
31 | GATGTACC | 0.0595 ± 0.065
32 | CACATACA | 0.112 ± 0.072
33 | AAAGCAGA | 0.176 ± 0.01
34 | TATCAACA | 0.158 ± 0.054
35 | CGATTACC | -0.0103 ± 0.049
36 | ATATCATA | 0.253 ± 0.14
37 | CTAAAGTA | 0.00517 ± 0.053
38 | ATATTCAC | 0.181 ± 0.12
39 | GAAACAAA | 0.236 ± 0.039
40 | GTAATTTA | 0.0797 ± 0.016
41 | CGCAGGGA | -0.135 ± 0.074
42 | CTAAATTA | 0.0189 ± 0.047
43 | AGCGATTG | -0.152 ± 0.033
44 | ACCGGAGC | -0.286 ± 0.0054
45 | GTAGCTCA | -0.0957 ± 0.0039
46 | CCTTTACC | 0.023 ± 0.2
47 | CACGCGAA | 0.0636 ± 0.033
48 | ACGTTTAT | 0.0742 ± 0.017
49 | ACGTGGCC | 0.114 ± 0.13
50 | CCATGTAG | 0.0489 ± 0.046

Row | Sequence | PBM 8-mer E-score
51 | ATCTGGAG | -0.0378 ± 0.089
52 | GTATTACA | 0.3133 ± 0.0018
53 | GTGTTATA | 0.2767 ± 0.0021
54 | CGGGGCGA | -0.112 ± 0.037
55 | ATAACCGG | -0.0406 ± 0.073
56 | CCTAGTAC | 0.0875 ± 0.082
57 | ACCACGCC | -0.112 ± 0.055
58 | ACAAAAAA | 0.249 ± 0.033
59 | GATATTAA | 0.134 ± 0.028
60 | ATTCTAGC | -0.0188 ± 0.08
61 | GCCTACGC | -0.109 ± 0.09
62 | TAGTATCA | 0.131 ± 0.033
63 | AAGAACTC | -0.0481 ± 0.11
64 | ACACGTCG | -0.148 ± 0.048
65 | AAATGTGG | 0.139 ± 0.016
66 | CATGTGAG | 0.216 ± 0.059
67 | CGCACGCG | 0.171 ± 0.035
68 | ATAACGCG | 0.073 ± 0.11
69 | GCACGTTA | 0.0863 ± 0.14
70 | GTATGATA | 0.323 ± 0.069
71 | AATAAATA | 0.245 ± 0.06
72 | AATTAAGC | 0.191 ± 0.046
73 | GGAAATAA | 0.154 ± 0.013
74 | ACATGGTG | 0.241 ± 0.053
75 | GCATATGC | 0.24 ± 0.032

Row | Sequence | PBM 8-mer E-score
76 | CGACGTGA | 0.124 ± 0.012
77 | AACGTGAG | 0.0485 ± 0.088
78 | AATGTCAT | 0.0752 ± 0.093
79 | AAATTATG | 0.211 ± 0.015
80 | ATGTTGCA | 0.122 ± 0.029
81 | ACACGTGG | 0.446 ± 0.062
82 | ACTCCATC | -0.129 ± 0.053
83 | CAAAGACA | 0.129 ± 0.0062
84 | ATCTACTA | 0.2783 ± 0.0027
85 | ACAAATAT | 0.185 ± 0.027
86 | CAGCCTGA | -0.0558 ± 0.092
87 | AGTTTATC | 0.138 ± 0.08
88 | CGCTCGAA | -0.156 ± 0.0039
89 | GATACATA | 0.204 ± 0.044
90 | CCATGGTA | 0.143 ± 0.12
91 | ACTATGCT | 0.231 ± 0.07
92 | ATGTTTAG | 0.222 ± 0.12
93 | CAATACAC | 0.194 ± 0.043
94 | GAACCGAA | 0.0388 ± 0.025
95 | ACTGTATA | 0.255 ± 0.011
96 | AAATAATT | 0.242 ± 0.046
97 | ATAACGTA | 0.24 ± 0.0069
98 | CTATTACC | 0.0779 ± 0.076
99 | AACTCCTT | 0.132 ± 0.07
100 | CTAATAAA | 0.163 ± 0.024

Row | Sequence | PBM 8-mer E-score
101 | ACCGCCTA | -0.0164 ± 0.2
102 | AACTGGCG | -0.0858 ± 0.061
103 | TATATATA | 0.228 ± 0.091
104 | AATCCTGA | -0.167 ± 0.053
105 | AACACGTG | 0.481 ± 0.017
106 | CTGGCCTC | -0.191 ± 0.03
107 | GCGACACA | -0.067 ± 0.12
108 | GTTATACA | 0.195 ± 0.095
109 | CCCACGCA | -0.043 ± 0.11
110 | CGCGCTCA | -0.127 ± 0.012
111 | ACCACGCA | -0.00629 ± 0.023
112 | ATCCTGTC | -0.0955 ± 0.045
113 | AGCTCTCG | -0.155 ± 0.045
114 | GCATGCAA | 0.147 ± 0.034
115 | CGCAGTTC | -0.116 ± 0.012
116 | CGATATAG | 0.044 ± 0.12
117 | CATGGTAA | 0.297 ± 0.052
118 | ACCGAGAA | -0.187 ± 0.0095
119 | ACGCACAA | 0.0465 ± 0.071
120 | AACAAACA | 0.234 ± 0.022
121 | ATATAACA | 0.262 ± 0.032
122 | ATTTGTAC | 0.176 ± 0.038
123 | ATAATTTA | 0.244 ± 0.038
124 | AGGGAACC | -0.237 ± 0.012
125 | ATATGTGC | 0.121 ± 0.056

Row | Sequence | PBM 8-mer E-score
126 | CTGGAAGA | 0.0596 ± 0.037
127 | ACAATCAC | 0.228 ± 0.053
128 | TCCAGCAA | 0.0563 ± 0.029
129 | AACTCCCG | -0.034 ± 0.042
130 | CCATGTAA | 0.0522 ± 0.048
131 | AGTATTTA | 0.222 ± 0.019
132 | ATACAGTG | 0.2396 ± 0.0022
133 | CTCAAACA | 0.079 ± 0.12
134 | GATCTATA | -0.0926 ± 0.0098
135 | ATATACTA | 0.3084 ± 0.0014
136 | AACGAGGT | -0.0494 ± 0.052
137 | TGTGCACA | 0.221 ± 0.046
138 | AGTCGACT | 0.176 ± 0.13
139 | GCATTGCA | 0.14 ± 0.028
140 | CATTATAA | 0.0818 ± 0.00099
141 | CCGGCAAA | -0.223 ± 0.11
142 | GGAAAAAA | 0.136 ± 0.12
143 | ATGCATGA | 0.276 ± 0.055
144 | ATATCGCG | 0.0599 ± 0.043
145 | GGTTTCAA | 0.0825 ± 0.073
146 | ATTAATTA | 0.258 ± 0.064
147 | CCATGTTA | 0.109 ± 0.039
148 | AAGTAGCC | -0.0862 ± 0.0056
149 | GAATATTA | 0.137 ± 0.083
150 | CAGGCTCA | -0.0417 ± 0.019

Row | Sequence | PBM 8-mer E-score
151 | CCGTTTCC | 0.0806 ± 0.018
152 | ATCTACTG | -0.00673 ± 0.085
153 | AAATCCGT | -0.0161 ± 0.1
154 | TGTACACA | 0.251 ± 0.073
155 | CGTAAATA | 0.0359 ± 0.08
156 | CAATGATG | -0.00417 ± 0.0019
157 | AGCGGTGA | -0.233 ± 0.0025
158 | CCAACAGA | -0.00227 ± 0.052
159 | GCCGCCCC | -0.0538 ± 0.0099
160 | ACATTTGG | 0.0453 ± 0.092
161 | CGCACTAG | -0.0251 ± 0.025
162 | ATCACATA | 0.168 ± 0.048
163 | CAATGGTA | 0.0785 ± 0.022
164 | AATAAATG | 0.278 ± 0.018
165 | GCTTGCAC | -0.252 ± 0.0059
166 | CGGCGACC | -0.159 ± 0.097
167 | GTCCTAAA | 0.0453 ± 0.11
168 | ACGTGACT | 0.234 ± 0.088
169 | CGCAAGTC | -0.182 ± 0.004
170 | AATAATAG | 0.263 ± 0.024
171 | AGTATATA | 0.277 ± 0.12
172 | AAGGATAA | 0.149 ± 0.041
173 | CTATGGTC | -0.125 ± 0.061
174 | ACAATATA | 0.211 ± 0.037
